# Source: PubChem BioAssay (National Center for Advancing Translational Sciences (NCATS))
# NS1 function inh: qHTS Assay for Inhibitors of Influenza NS1 Protein Function; Potency, µM (series often up to 46.1 µM); 0.4% of 270,000 active; calls by dose curve; further: actives are rising curves; nearly all actives have a fitted effect of over 50% in size
#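 Compounds were scored for reversing the slow growth caused by influenza A NS1 in S. cerevisiae, measured by optical density at 600 nm. Assay medium contained 2% galactose at pH 6.0; NS1-free yeast of the same strain were the positive control.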
# Sm TGR block: qHTS Assay for the Inhibitors of Schistosoma Mansoni Peroxiredoxins; 3% of 360,000 active; purified TGR, DTNB reduction, TNB absorbance 405 nm; Potency, µM (highest dose often 114 µM), hits mostly inhibitors; Schistosoma mansoni thioredoxin glutathione reductase (TGR), Q962Y6; further: nearly all actives have a fitted effect of over 60% in size
#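 TGR 20 nM + NADPH 100 uM (dispensed conc.), cpd preinc 15 min RT; start with NADPH (500 uM addition) then DTNB (15 mM addition). Kinetic TNB absorbance, 405 nm filter. Four-parameter Hill fit across titration.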
# AMA1 RON2 block: qHTS for Inhibitors of AMA1-RON; Towards Development of Antimalarial Drug Lead: Primary Screen. Plasmodium falciparum AMA1 (3D7) - RON2 peptide interaction. AlphaScreen AMA1-biotinylated RON2 peptide binding. Potency, µM (doses to about 58.2 µM), usual class: inhibitors. 0.2% of 360,000 active. AID 720542, 2013; further: nearly all actives have a fitted effect of over 45% in size
#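 AMA1 (3D7) with his tag at 25 nM final met compounds first, then biotinylated RON2 peptide at 25 nM; detection used donor plus acceptor beads, 10 µg/mL apiece, read by AlphaScreen after 30 min at room temperature.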
# Pf growth 96h: Primary qHTS for delayed death inhibitors of the malarial parasite plastid, 96 hour incubation | P. falciparum luciferase reporter growth, 96 h | Potency, µM (top dose mostly 28.7 µM), most hits filed as inhibitors | 6.9% of 320,000 active
#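 Cell-based qHTS: luciferase-tagged P. falciparum in erythrocytes (2% hematocrit, 0.05% parasitemia final) incubated with compounds for 96 hours, 37 C, 5% CO2; luciferase detection reagent then added and luminescence measured.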
# Pf growth 48h: Primary qHTS for delayed death inhibitors of the malarial parasite plastid, 48 hour incubation. P. falciparum luciferase growth in erythrocytes, 48 h. Potency, µM (titrated, usually from 28.7 µM), hits mostly inhibitors. 5.9% of 310,000 active. AID 504832, 2011
#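 First compound was added to culture medium, then infected red cells at 0.1% parasitemia and 2% hematocrit (final). After incubation at 37 C under 5% CO2, luciferase detection reagent was dispensed and light output recorded.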
# Hits are given with their value; – = inactive; ? = inconclusive; · = not tested or not shown; [ ] = another dose, or the depositor's remark. An excerpt weighted towards active compounds, which were near 11% of everything screened. Unless noted, the call rests on the fitted dose curve; in most records, active means well fitted curve in the direction sought with a large enough effect; inconclusive means small, poorly fitted or top-dose-only effect, or another doubt; inactive means no such curve, though single readings can be large; an effect the other way counts as inactive or inconclusive.
SMILES,NS1 function inh,Sm TGR block,AMA1 RON2 block,Pf growth 96h,Pf growth 48h
O=c1c(C(c2nnnn2C2CCCCC2)N2CCCCC2)coc2ccc(Cl)cc12 (stereo not given),–,28µM,–,?,–
O=C(COC(=O)/C=C/c1ccccc1Cl)NC(=O)NCc1ccccc1,·,–,–,–,–
CC(C)Cn1c(CN(C)Cc2ccccc2)nc2c1c(=O)n(C)c(=O)n2C,–,–,–,–,–
CCCCc1ccc(N=N/C(C(=O)Nc2cc(OC)c(NC(C)=O)cc2OC)=C(/C)O)cc1,–,–,–[2.32 µM],4.65µM,?
COc1ccc(CN(C2CCCC2)S(=O)(=O)c2ccc(-n3cnnn3)c(OC)c2)cc1OC,–,–,–,?,14.7µM
O=C(CN1CCNCC1)Nc1ccccc1Cl,–,–[11.4 µM],–,?,·
O=C(Cn1c(=O)c2c(ncn2Cc2ccccc2)n(Cc2ccccc2)c1=O)N1CCc2ccccc21,–,–,–,·,3.3µM
CCOC(=O)N1CCC2(CC1)OC(=O)C(C)=C2C(=O)NCc1cccc(OC)c1,·,–,·,·,·
Cc1ccc(NC(=O)C2C3C=CC4(O3)C2C(=O)N(CCN2CCOCC2)C4C(=O)NC2CCCCC2)cc1C (stereo not given),–,–,–,?,–
CC(C)(C)c1cc(CN2CCOCC2)c(C(=O)O)o1,–,–,–,3.29µM,–
CCCCCCNC(=O)N[C@H](C(=O)NCCC[C@H]1CN2C(=NC[C@H]2C)N1CCC(c1ccccc1)c1ccccc1)C(C)O (stereo not given in full),–,0.5µM,·,2.9µM,9.3µM
C=CCNc1nc(-c2ccccn2)nnc1-c1ccccc1,–,–,?,1.65µM,·
Cc1cccc(-c2nn3c(=O)cc(CN4CCN(S(=O)(=O)c5ccc(Cl)cc5)CC4)nc3s2)c1,·,–,·,·,·
CCOc1c(Br)cc(/C=C2\N=C(C)OC2=O)cc1Br,–,?,–,–,–
CC(NC(=O)C12CC3(C)CC(C)(CC(C)(C3)C1)C2)C(=O)O (stereo not given),–,·,–,?,–
O=S(=O)(c1ccc(NC(=S)N2CCN(c3ccc(O)cc3)CC2)cc1)N1CCOCC1,·,–,–,–,?
COc1ccc(Br)cc1CNc1ccc(O)cc1,–,28.2µM,?,·,?
NS(=O)(=O)c1ccc(NC(=O)COC(=O)CCc2ccccc2)cc1,–,–,–,–,–
CC#CC(=O)NCC1(N(C)Cc2ccccc2)Cc2ccccc2C1,–,–,–,7.38µM,–
COc1cccc(NC(=S)N(CCc2nc3cc(C)c(C)cc3[nH]2)Cc2cccnc2)c1,–,–,–,11.7µM,?
COc1ccc(C(=O)N(CCc2ccccc2)Cc2ccccc2)cc1S(=O)(=O)N1CCOCC1,·,–,–,8.3µM,?
CN(C(=O)CSc1nnc(-c2cccs2)n1C1CC1)C1CCS(=O)(=O)C1 (stereo not given),·,–,–,–,–
Cc1ccc(OCC(=O)N2CCN(c3nnc(-c4ccc(C)cc4)c4ccccc34)CC2)cc1,–,–,–,2.9µM,·
CCO[C@@H]1OC(C(=O)N2CCN(C)CC2)=C[C@H](c2csc3ccccc23)[C@H]1CCCO,–,–,–,?,?
Cc1cc(C)cc(NC(=O)C(c2ccccc2)N2CCCC2)c1 (stereo not given),–,–,–,–,–
SMILES,NS1 function inh,Sm TGR block,AMA1 RON2 block,Pf growth 96h,Pf growth 48h
Cc1sc2ncnc(NCC(O)c3ccccc3)c2c1C (stereo not given),–,–,–,–,–
Nc1nonc1-n1nnc(C(=O)N/N=C/c2cccs2)c1-c1ccc2c(c1)OCO2,–,–,–,0.29µM,0.93µM
Fc1ccc(-n2cc(-c3ccccc3)c3c(NN4CCOCC4)ncnc32)cc1,–,–,–,?,15µM
Cc1ccc(Cn2c(C(C)Nc3nc(-c4ccc(Cl)c([N+](=O)[O-])c4)cs3)nc3cc(C(F)(F)F)ccc32)cc1 (stereo not given),·,·,–,·,·
Cn1c(SCC(=O)c2ccc3c(c2)OCO3)nnc1C1COc2ccccc2O1 (stereo not given),?,–,–,11.7µM,?
COc1cc(C2C(C#N)=C(N)Oc3n[nH]c(-c4cccnc4)c32)ccc1OCC(N)=O (stereo not given),–,–,–,–,–
CCOc1ccc(C2C(C#N)=C(C)NC3=C2C(=O)c2ccccc23)cc1 (stereo not given),–,–,–,9.3µM,·
O=C(O)/C=C/C(=O)Nc1ccc2c(c1)C(=O)c1ccccc1C2=O,–,50µM,–,–,–
COC(=O)c1c(NC(=O)CN2CCC3(O)CCCCC3C2c2cc(OC)ccc2OC)sc(C)c1C (stereo not given),–,–,–,10.4µM,?
CCNC(=O)C1CN(S(=O)(=O)c2ccccc2)CCN1S(=O)(=O)c1ccccc1 (stereo not given),–,–,–,2.3µM,–
COc1cc(NS(=O)(=O)c2ccc(C)c(C)c2)c(OC)cc1Cl,–,–,–,6.6µM,–
CC1=C([N+](=O)[O-])C(c2ccccc2)C2=C(N1)c1ccccc1C2=O (stereo not given),–,14µM,?,2.9µM,·
Cc1ccc(CNC(=O)Cn2ncc3c(C)n(Cc4ccc(Cl)cc4)c(C)c3c2=O)cc1,·,–,·,·,·
Cc1nn2c(=O)cc(COC(=O)c3ccc(NC(=O)c4cccs4)cc3)nc2s1,·,–,·,·,·
Cc1ccc(C)c(N2CCN(S(=O)(=O)c3ccc4c(c3)NC(=O)CS4)CC2)c1,–,–,–,7.38µM,–
Cc1ccc2nc(COc3cccc(NC(=O)COc4ccccc4F)c3)cc(=O)n2c1,·,–,·,·,·
COc1ccc(C(F)(F)F)cc1N/C=C/c1nnnn1-c1ccc(C)cc1,–,–,–,?,?
CCc1ccc(CNC(=O)COc2cc(=O)n(CC)c3ccccc23)cc1,·,–,·,·,·
CCO[C@H]1OC(C(=O)Nc2ccccc2)=C[C@@H](c2cn(C(C)=O)c3ccccc23)[C@@H]1CCCO,–,–,–,?,?
CC1CCCN(C2=NC(=O)/C(=C/c3cn(-c4ccccc4)nc3-c3cccc(S(=O)(=O)N(C)C)c3)S2)C1 (stereo not given),–,–,–,1.7µM,?
COc1ccc(S(=O)(=O)N(CC(=O)NC2CCCCC2)c2ccc(F)cc2)cc1,–,–,–,7.4µM,–
Cc1c(C(=O)Nc2nc(-c3ccc(F)cc3)ns2)oc2ccc(Cl)cc12,·,–,·,·,·
COc1cc(CNCCO)cc(Br)c1OCc1ccccc1Cl,–,–,–,12µM,?
CCC1(OC(=O)CN)C(=O)OCc2c1cc1n(c2=O)Cc2cc3ccccc3nc2-1 (stereo not given),–,–,–,0.928µM,1.65µM
COC(=O)c1ccc(C(=O)OC)c(NC(=S)N2CCC(C)CC2)c1,–,–,–,7.4µM,–
CC1CCc2nc(NC(=O)c3ccc(S(=O)(=O)N4CCCc5ccccc54)cc3)sc2C1 (stereo not given),–,–,–,?,?
